Measured values: article PMC4336329 (PLoS ONE, 2015)
Among all 310,000 compounds or so, about 14,000 (4.5%) showed an effect of 50% or more. The effect is printed as a negative number. What follows is part of a selection rich in strong results, with near analogues and random picks from the rest.

molecular target: human ether-à-go-go-related gene (hERG) potassium channel (human, UniProt Q12809); experiment: primary screen, population patch clamp on CHO cells stably expressing hERG; higher = less effect of the substance
Sequence (Q12809 whole entry, looked up): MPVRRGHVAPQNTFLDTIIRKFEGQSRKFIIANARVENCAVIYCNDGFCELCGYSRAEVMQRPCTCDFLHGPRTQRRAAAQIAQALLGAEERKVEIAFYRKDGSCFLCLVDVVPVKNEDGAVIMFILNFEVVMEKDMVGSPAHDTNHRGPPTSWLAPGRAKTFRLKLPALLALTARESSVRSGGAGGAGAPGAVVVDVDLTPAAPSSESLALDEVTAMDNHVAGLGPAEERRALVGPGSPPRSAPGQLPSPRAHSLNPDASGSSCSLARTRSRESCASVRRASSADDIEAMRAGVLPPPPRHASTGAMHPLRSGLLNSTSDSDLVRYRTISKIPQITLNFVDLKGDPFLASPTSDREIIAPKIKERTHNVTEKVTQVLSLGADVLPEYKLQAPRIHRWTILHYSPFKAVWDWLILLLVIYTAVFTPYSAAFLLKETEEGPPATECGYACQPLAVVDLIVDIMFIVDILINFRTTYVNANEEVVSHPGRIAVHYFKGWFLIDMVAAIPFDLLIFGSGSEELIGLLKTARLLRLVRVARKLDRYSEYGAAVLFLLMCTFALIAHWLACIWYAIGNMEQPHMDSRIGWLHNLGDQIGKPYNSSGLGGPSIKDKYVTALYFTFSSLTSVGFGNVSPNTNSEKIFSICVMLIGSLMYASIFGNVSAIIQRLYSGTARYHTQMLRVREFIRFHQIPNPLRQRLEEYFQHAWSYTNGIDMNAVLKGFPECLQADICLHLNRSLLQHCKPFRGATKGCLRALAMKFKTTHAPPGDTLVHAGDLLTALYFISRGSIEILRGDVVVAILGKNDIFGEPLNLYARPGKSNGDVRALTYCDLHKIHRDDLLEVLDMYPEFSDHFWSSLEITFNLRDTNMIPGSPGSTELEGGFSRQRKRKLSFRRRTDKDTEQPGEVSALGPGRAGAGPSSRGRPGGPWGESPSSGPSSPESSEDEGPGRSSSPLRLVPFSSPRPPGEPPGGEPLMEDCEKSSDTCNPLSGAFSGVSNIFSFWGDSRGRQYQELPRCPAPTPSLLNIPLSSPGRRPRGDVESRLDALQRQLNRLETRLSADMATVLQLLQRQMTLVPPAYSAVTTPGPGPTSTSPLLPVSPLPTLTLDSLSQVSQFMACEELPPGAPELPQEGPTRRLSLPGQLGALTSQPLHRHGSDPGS
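Also: peak tail current of the secondary pulse compared with the same well before compound.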

Structure (SMILES)	hERG current change (%, negative = inhibition) at 10uM
COc1ccccc1OCC(=O)N1CCC2(CC1)CC(=O)c1ccccc1O2	-40.2%
COCCCNC(=O)CCNS(=O)(=O)c1ccc(C)cc1	-1.45%
COc1ccc2oc(=O)c(C(=O)NCC3CCCO3)cc2c1 (centres unmarked)	3.67%
NC(=O)CC(NC(=O)Cc1ccc(Br)cc1)c1ccc(NCc2ccc(F)c(F)c2)c([N+](=O)[O-])c1 (centres unmarked)	-1.71%
O=C1CCc2cc(S(=O)(=O)NCCCC(=O)N3CCN(Cc4ccc5c(c4)OCO5)CC3)ccc2N1	-0.149%
CSCCCN1CC[C@@H](N2CCN(c3ccccc3F)CC2)[C@H](O)C1	-36.8%
CCCCn1c(SCC(=O)Nc2cc(C)on2)nnc1-c1ccco1	-23.3%
COC(=O)c1ccsc1NC(=O)CN1CCN(Cc2ccc3c(c2)OCO3)CC1	-78.4%
O=C(O)C1CC(=O)N(c2ccc(Br)cc2)C1 (centres unmarked)	4.94%
Cc1cc(Nc2cccc(F)c2)n2c(n1)nc1ccccc12	3.44%
Cc1ccc(-c2cc(C(=O)Nc3cc(C)on3)c3ccccc3n2)cc1	4.13%
Nc1nc(-c2ccccc2)c(-c2ccccc2)s1	-2.18%
CCNc1nc(NC(C)C)nc(Nn2cnnc2)n1	9.05%
COc1ccccc1NC(=O)N1CCC(NC(=O)C2CCCCC2)CC1	5.27%
O=C(O)c1cncc(C#Cc2ccccc2)c1	1.39%
COc1cccc(CN2CC(C(=O)N3CCCC3)CCC2=O)c1 (centres unmarked)	19.4%
O=C(c1cnn2c1NC(c1ccc(Br)cc1)CC2C(F)(F)F)N1CCN2CCCC2C1 (centres unmarked)	-63.5%
CC(Oc1cccc(Cl)c1)C(=O)Nc1ccc([N+](=O)[O-])cn1 (centres unmarked)	-62.2%
COc1ccc(-n2cc(CNCC3CCOCC3)c(-c3cccc(F)c3)n2)cc1	-78.5%
CC1CCN(CCC(=O)Nc2ccc(Cl)cc2)CC1.Cl	-56.9%
COc1ccc(CCNC(=O)COc2ncnc3cc([N+](=O)[O-])ccc23)cc1	-16.5%
O=C(CCCN1C(=O)/C(=C\c2cccs2)SC1=S)Nc1cccc(C(=O)O)c1	9.57%

Structure (SMILES)	hERG current change (%, negative = inhibition) at 10uM
COc1cc2cc(CCCOC(=O)c3ccc(C#N)cc3)oc(=O)c2cc1OC	-65%
O=C(C1CCCN(S(=O)(=O)c2cccc3nonc23)C1)N1CCC(Cc2ccccc2)CC1 (centres unmarked)	-30.9%
CN(CCOc1ccccc1)C(=O)C1CCN(C(=O)c2ccc(Cl)cc2)CC1	-47.9%
COc1ccc(NC(=O)C(C)Sc2nnc(C3CC3)n2C2CC2)cc1 (centres unmarked)	-13.3%
CCc1nnc(NC(=O)c2ccc(S(=O)(=O)N(CC)Cc3ccccc3)cc2)o1	-12.9%
O=C(CN1CCN(Cc2ccc3c(c2)OCO3)CC1)Nc1cc(S(=O)(=O)N2CCCC2)ccc1Cl	-18.8%
COCCCn1c(=O)c2sccc2n2c(CCCC(=O)N3CCN(c4ccccn4)CC3)nnc12	-2.18%
Cc1cccn2c(=O)c3cc(C(=O)NC4CCCC4)c(=N)n(CCc4ccccc4)c3nc12	-74.5%
Cl.O=C(CCS(=O)(=O)c1ccccc1)N(CCCN1CCOCC1)c1nc2ccccc2s1	-14.1%
CCNC(=O)CSc1nnc(-c2ccccc2)n1-c1ccc(OCC)cc1	-62.8%
COCCNC(=O)CN1C2CCC1CC(O)(c1cccnc1)C2 (centres unmarked)	0.682%
CCCCCc1nc2c(c(=O)c3ccccc3n2C)c(=O)n1C1CCCCCC1	1.32%
O=C1C2CCCCC2C(=O)N1c1ccc(NC2CCN(Cc3ccccc3)CC2)c([N+](=O)[O-])c1 (centres unmarked)	-42.1%
COc1ccccc1NC(=O)COc1coc(CN2CCN(c3ccccc3)CC2)cc1=O	-60%
Cc1cc(NCC2CCCCC2)nc2ccccc12	-42.7%
COc1ccccc1C(CCNCc1ccc(N(C)C)cc1)c1ccc(OC(C)C)cc1 (centres unmarked)	-73.8%
O=C(Nc1ccccc1)c1ccc(Nc2c([N+](=O)[O-])cc([N+](=O)[O-])c3ccccc23)cc1	6.49%
CCN(CC)S(=O)(=O)c1cc(C(=O)Nc2cccnc2)ccc1Cl	-67.9%
O=C(CCCOc1ccccc1)Nc1nncs1	-5.59%
Cc1ccc2c(c1)C1CN(C)CCC1N2S(=O)(=O)c1cccc(F)c1 (centres unmarked)	-11.5%
COc1ccccc1NC(=O)Cn1c([N+](=O)[O-])cnc1C	11%
Nc1nonc1-n1nnc(C(=O)N/N=C/c2ccc(Br)cc2)c1CSC1=NCCS1	-3.36%
